Measured values as given in PubChem BioAssay (EPA / NIEHS).
Records with an inconclusive call do not appear. Activity calls are given as the source filed them. How the source made its calls: active means hit-call score of the fitted dose curve at least 0.9, where 1 is the maximum; inconclusive means response in the unintended direction; inactive means score below 0.9.

Target: D(1A) dopamine receptor (Homo sapiens) (UniProt P21728)
Assay: NVS_GPCR_hDRD1: NovaScreen (NVS) G Protein-Coupled Receptor Assay for human Dopamine Receptor D1 (DRD1) (AID 2283269)
Procedure: NVS_GPCR_hDRD1 is a biochemical, single-readout assay that uses extracted gene-proteins from HEK293 in a cell-free assay. Measurements were taken 1 hour after chemical dosing in a 96-well plate.NVS_GPCR_hDRD1 is one of one assay component(s) measured or calculated from the NVS_GPCR_hDRD1 assay. It is designed to make measurements of radioligand binding, a form of binding reporter, as detected with scintillation counting signals by Filter-based radiodetection technology.Data from the assay component NVS_GPCR_hDRD1 was analyzed into 1 assay endpoint. This assay endpoint, NVS_GPCR_hDRD1, was analyzed in the positive analysis fitting direction relative to DMSO as the negative control and baseline of activity. Using a type of binding reporter, loss-of-signal activity can be used to understand changes in the binding as they relate to the gene DRD1. Furthermore, this assay endpoint can be referred to as a primary readout, because the performed assay has only produced 1 assay endpoint. To generalize the intended target to other relatable targets, this assay endpoint is annotated to the gpcr intended target family, where the subfamily is rhodopsin-like receptor.
Binding assays used specific radioligands (tritiated, iodinated) with non-radioactive competitive displacement ligands in agonist or antagonist protocols (as indicated) and various reference compounds and inhibitors to titrate specific binding to receptors and transporters. Most enzyme assays (CYPs, kinases, phosphatases, proteases, HDACs) used recombinant protein and specific substrates (fluorescence mostly, some colorimetric and radioactive) and inhibitors, followed by a biochemical separation of substrate and product. All assays for the biochemical HTS were initially run in duplicate at a single concentration (10 uM for CYP450 assays and 25 uM for all others). […] Each assay was run with positive and negative controls, and concurrent controls on every plate. The follow-up (secondary) screen tested active chemical-pairs in concentration series, as well as a few additional assays not tested in the primary screen, some selected negative inactives, and several cases re-run in the concentration series for confirmatory purposes.

Sequence of D(1A) dopamine receptor (Homo sapiens) (P21728 whole entry, looked up): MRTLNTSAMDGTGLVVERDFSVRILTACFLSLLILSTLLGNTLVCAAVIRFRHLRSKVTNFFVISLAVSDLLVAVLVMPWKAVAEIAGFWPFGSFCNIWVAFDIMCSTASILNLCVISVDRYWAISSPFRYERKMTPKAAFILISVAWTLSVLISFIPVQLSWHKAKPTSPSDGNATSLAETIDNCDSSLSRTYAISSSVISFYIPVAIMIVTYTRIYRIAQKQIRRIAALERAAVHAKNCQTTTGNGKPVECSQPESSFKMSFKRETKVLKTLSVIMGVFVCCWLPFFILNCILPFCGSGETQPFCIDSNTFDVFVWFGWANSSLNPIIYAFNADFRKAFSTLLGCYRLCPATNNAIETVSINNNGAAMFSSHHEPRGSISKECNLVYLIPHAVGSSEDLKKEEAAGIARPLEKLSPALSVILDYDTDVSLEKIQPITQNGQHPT

Compound	AC50	outcome
CCCCCCCCCCCCCCCC(=O)OC/C=C(C)/C=C/C=C(C)/C=C/C1=C(C)CCCC1(C)C	34.7 µM (active)	–
CCCCOCC	–	inactive
ClC(c1ccccc1)(c1ccccc1)c1ccccc1	–	inactive
C=CCOC(=O)CCCCCC	–	inactive
CCOC(=O)CN	–	inactive
COCCc1ccc(OCC(O)CNC(C)C)cc1 (configuration not stated)	–	inactive
CN(C)C(=S)SC(=S)N(C)C	30.8 µM (active)	–
CCCCSCCCC	–	inactive
CN(c1nccc(=O)[nH]1)C1CCN(c2nc3ccccc3n2Cc2ccc(F)cc2)CC1	–	inactive
C[C@@H]1CCN(C(=O)[C@H](CCCN=C(N)N)NS(=O)(=O)c2cccc3c2NC[C@H](C)C3)[C@@H](C(=O)O)C1	17 µM (active)	–
CCC1CCCCC1	–	inactive
CC(C)(N=C=O)c1cccc(C(C)(C)N=C=O)c1	43.7 µM (active)	–
